MRP resist rev – compounds reversing MRP-mediated drug resistance; H69AR cells + 2 uM doxorubicin, CellTiter-Glo, 72 h; differential viability (reversal), % at 10 µM; hit rate 0.04% among 85,000; AID 602;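 active = viability drop by adding the cancer drug above about 55%, with treated viability meeting a 40% cutoff, limit read from the data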;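 note: viability without doxorubicin minus viability with 2 µM doxorubicin for each compound; larger differential means the compound sensitizes cells more to doxorubicin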
Phagocyt inh – inhibitors of macrophage phagocytosis; J774A.1 macrophage IgG-bead phagocytosis, imaging; inhibition, % at 5 µM; hit rate 0.07% among 110,000; AID 1029;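 active = inhibition above the mean of the plate negative controls plus 5 SD, cut at about 13% in these data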;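 note: phagocytic index as fraction of beads internalized from green versus red external bead signal; plate controls were DMSO negative control for no effect and cytochalasin-D positive control for full effect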
MRP1 act – MRP-1 activation | H69AR cells + doxorubicin, viability rescue, CellTiter-Glo | viability increase, % at 10 µM | hit rate 0.61% among 140,000 | AID 799;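 active = viability gain under doxorubicin at or above a set limit, the compound median plus 3 SD, cut at about 4.7% in these data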;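 note: MRP-1 overexpressing cells given doxorubicin 25 µM after compound pretreatment; 18-22 h compound pretreatment then 72 h with doxorubicin before readout; 0% = doxorubicin-only wells and 100% = vehicle-treated cells without doxorubicin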
* hit, by the source's call; . = no result shown; [ ] = dose if it differs, or a comment. Hits are enriched below; roughly 0.69% of the tested compounds scored in any of these assays.

SMILES | MRP resist rev | Phagocyt inh | MRP1 act
CCc1c(C)sc(NC(=O)Cn2nc(C(F)(F)F)c3c2CCCC3)c1C#N | . | -1.2 | -1.7
COc1ccc(C2C3=C(CCCC3=O)Nc3nc4ccccc4n32)c(OC)c1OC (configuration not stated) | -1.4 | . | .
CC(C)CC(=O)n1sc(NC(=O)c2ccccc2)nc1=O | . | 4.4 | 6.5*
Cn1nnnc1SCC(=O)Nc1nc(-c2ccccc2)c(-c2ccccc2)o1 | 59.9* | 3.4 | -3.9
CCCCNC(=O)C1CCN(S(=O)(=O)N2CCCCCC2)CC1 | . | -2.4 | -0.5
Nc1nc(SCC(=O)NC2CCCC2)[nH]c(=O)c1-c1ccccc1 | . | -0.2 | -0.5
CC(C(=O)N1c2ccccc2CCc2ccccc21)n1nnc(-c2ccc(N(C)C)cc2)n1 (configuration not stated) | 0.2 | . | 8.2*
CCCCCCC(=O)Cc1cc(OC)c(OC)cc1C=C(C(=O)OCC)C(=O)OCC | . | . | -3.3
O=C1C(Cc2cccc([N+](=O)[O-])c2)SC(=Nc2ccccc2)N1c1ccccc1 (configuration not stated) | . | -7.0 | 6.4*
CCCNC(=S)Nc1ccc2nc(-c3ccccn3)c(-c3ccccn3)nc2c1 | . | . | -3.3
CCCCOC(=O)Nc1ccc(C(N)=O)cc1 | 5.7 | 0.2 | -2.1
Cc1c(Cl)cnc(NC(=O)COC(=O)c2cccc(S(=O)(=O)N3c4ccccc4CC3C)c2)c1Cl (configuration not stated) | . | -0.6 | -1.1
COc1ccc(C(=O)Nc2ccc(Cl)cc2C(=O)N2CCCC(C)C2)cc1OC (configuration not stated) | . | -3.7 | -4.3
C=CCSc1nc(-c2ccccc2)c(C#N)c(=O)[nH]1 | 13.4 | -1.9 | 1.0
O=C(COC(=O)c1ccccc1)Nc1cc(Cl)ccc1Oc1ccccc1 | . | -5.1 | 3.2
CCOC(=O)c1c(C2CC2)csc1NC(=O)COC(=O)CCS(=O)(=O)c1ccc(C)cc1 | . | -4.8 | -1.7
CCOC(=O)c1ccc(N2C(=O)c3n[nH]c(C)c3C2c2ccc(OC)cc2OC)cc1 (configuration not stated) | 0.8 | . | 9.4*
O=c1nc2s/c(=C\c3ccc(-c4ccccc4[N+](=O)[O-])o3)c(=O)n2nc1-c1ccccc1 | . | -3.5 | 5.2*
CCn1c(COc2ccc(Cl)cc2)nnc1SCc1ccc(C#N)cc1 | 25.7 | -1.5 | 0.5
CC1(C)CC(=O)c2c(O)cc(OCc3ccc(Br)cc3)cc2O1 | -6.2 | -1.8 | 3.7
CCCCCCC1CC(CCc2nc(=S)[nH][nH]2)C(=O)O1 (configuration not stated) | . | -2.2 | -3.4
CC(=O)Nc1ccc(-n2c(C)c(C(C)=O)c(C(C)=O)c2C)cc1 | 14.8 | -0.7 | -0.2
CCN1C(=O)N/C(=C/c2cc(C)n(Cc3ccccc3)c2C)C1=O | . | -4.7 | -1.2
Cc1cc(C)c(C(=O)COC(=O)c2cc([N+](=O)[O-])ccc2NCCO)cc1C | . | -9.3 | -0.7
CCc1nnc(NC(=O)C(C)N2C(=O)C3C4C=CC(C4)C3C2=O)s1 (configuration not stated) | 14.5 | -0.5 | 8.2*
SMILES | MRP resist rev | Phagocyt inh | MRP1 act
CCN(CC)C(=O)c1cnn(-c2ccccc2)c1NC(=O)c1ccccc1F | -5.5 | . | -1.8
Cn1cc(Br)c(C(=O)NNC(=O)c2ccc(Br)cc2)n1 | . | -6.0 | 7.6*
Cc1ccc(-c2[nH]ncc2/C=N/n2c(COc3ccccc3C)nc3ccccc3c2=O)cc1 | . | -4.1 | -4.7
O=C(Nc1ccn(Cc2c(F)c(F)cc(F)c2F)n1)c1ccc(COc2cc(Cl)ccc2Cl)o1 | . | . | 2.8
Cc1nn(-c2ccccc2)c(N2CCCC2)c1/C=N/NC(=S)Nc1ccccc1F | . | -14.3 | 0.3
O=C(Cn1cnc2ccc(Br)cc2c1=O)c1cccs1 | . | . | -3.7
C=C(C)c1cccc(C(C)(C)NC(=O)N2CCN(c3ccc(OC)cc3)CC2)c1 | . | . | -0.8
O=[N+]([O-])c1cccc(/C=N\N2CCN(Cc3ccccc3Cl)CC2)c1 | 12.9 | . | 4.8*
CC(C)(CNC(=O)/C=C/c1ccc(F)cc1)CNC(=O)/C=C/c1ccc(F)cc1 | . | 3.7 | 5.9*
N#Cc1c(-c2cccs2)nc(SCC(=O)c2cccs2)[nH]c1=O | . | . | 5.6*
O=C(CSc1nc(CCC2CCCC2)nc2ccccc12)NCc1ccc2c(c1)OCO2 | . | -8.9 | -4.8
COc1cccc(/C=N/NC(=O)c2cc(-c3cccn3C)n[nH]2)c1O | . | -8.2 | 7.1*
CCOC(=O)C/C(C)=N/NC(=O)C1CC1(c1ccccc1)c1ccccc1 (configuration not stated) | . | -6.8 | 0.1
CCc1nnc(NC(=O)CSc2nc3cccnc3n2C2CCCCC2)s1 | 22.6 | 0.9 | 4.8*
Oc1ccc(Nc2nc(-c3ccc4ccccc4c3)cs2)cc1 | -4.6 | -0.4 | -6.6
CCn1c(SCc2cc(=O)[nH]c3ccccc23)nnc1C1CC1 | . | -6.3 | -1.3
Cc1nc(SCC(=O)CC(=O)OC(C)C)c(C#N)c(C)c1C | . | . | -6.0

Assay outcomes deposited in PubChem BioAssay by several laboratories.
